According to PubChem BioAssay (NCATS):
Unmarked numbers belong to inactive results. No rule for the calls is given here.

Test system: HIV-1 nucleocapsid protein NCp7 (binding to TG oligonucleotide)
Assay: HIV Nucleocapsid (AID 346);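 also: potency is for inhibitors that block NC binding and lower polarization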
Settings: HIV-1 NC / fluorescein-TGTGTGTG probe, fluorescence polarization
Procedure, shortened: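 Inhibition of nucleocapsid binding to single-stranded 5'-TGTGTGTG probe (10 nM) was measured by fluorescence polarization after 1 hr at room temperature with 100 nM protein under high-salt, zinc-containing, reducing conditions.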
Potency is read from the fitted curve at half-maximal effect.

Question: For `O=c1cnc2cncnc2n1Cc1ccccc1Cl`, which Potency is on record?
Answer: > 20 µM

Question: How did the Potency turn out when `COc1ncc2nc(-c3ccc(F)cc3)c(=O)n(CCc3ccccc3)c2n1` was run?
Answer: > 20 µM

Question: How did the Potency turn out when `CC(C)NC(=O)N1CCC2(CC1)CCN(C(=O)c1ccncc1)CC2` was run?
Answer: > 20 µM

Question: With `O=c1cnc2cnc(Nc3ccccc3)nc2n1Cc1ccc(F)cc1` as the molecule, how does the Potency read?
Answer: > 20 µM

Question: For `N#CCCn1c(=O)c(-c2cccs2)nc2cnc(N3CCNCC3)nc21`, which Potency is on record?
Answer: 16.4 µM

Question: How did the Potency turn out when `CS(=O)(=O)Nc1cccc(-c2ccc3ncnc(NC4CC4)c3c2)c1` was run?
Answer: > 20 µM

Question: Which Potency does the source give for `N#Cc1cccc(NC(=O)N2CC[C@@]3(CCCN(C(=O)c4csnn4)C3)C2)c1` here?
Answer: > 20 µM

Question: Which Potency does the source give for `COCCNc1ncnc2ccc(-c3c(C)noc3C)cc12` here?
Answer: > 20 µM

Question: How did the Potency turn out when `COc1ccc(C(=O)N2CCC3(CCCN(Cc4ccncc4)C3)CC2)cc1` was run?
Answer: > 20 µM

Question: With `COc1ccccc1-c1cncnc1N(C)Cc1ccco1` as the molecule, how does the Potency read?
Answer: > 20 µM

Question: `O=c1cnc2cnc(N3CCNCC3)nc2n1Cc1ccc(F)cc1` was tested. Which Potency did it give?
Answer: > 20 µM

Question: For `Cn1cccc1C(=O)N1CCC2(CCCN(C(=O)Nc3cccc(C#N)c3)C2)CC1`, which Potency is on record?
Answer: > 20 µM

Question: How did the Potency turn out when `CNc1ncnc2ccc(-c3ccccc3C#N)cc12` was run?
Answer: > 20 µM

Question: `O=C(c1ccco1)N1CCC2(CCN(Cc3nccs3)CC2)CC1` was tested. Which Potency did it give?
Answer: > 20 µM

Question: `COc1ccccc1CNc1nc(-c2ccoc2)nc2ccccc12` was tested. Which Potency did it give?
Answer: > 20 µM

Question: With `COc1ccc(Oc2ncc3nc(C)c(=O)n(-c4ccccc4)c3n2)cc1` as the molecule, how does the Potency read?
Answer: > 20 µM

Question: How did the Potency turn out when `Cc1nc2cnc(Oc3cccc(Cl)c3)nc2n(CCc2ccccc2)c1=O` was run?
Answer: > 20 µM

Question: `Cc1cnc(CNc2ncnc3ccc(-c4ccccc4C(F)(F)F)cc23)cn1` was tested. Which Potency did it give?
Answer: > 20 µM

Question: How did the Potency turn out when `Cc1ccccc1-c1nc(N2CCN(C)CC2)c2ccccc2n1` was run?
Answer: > 20 µM

Question: Which Potency does the source give for `Cc1ccccc1-c1ccc2ncnc(-n3ccnc3)c2c1` here?
Answer: > 20 µM

Question: How did the Potency turn out when `Cc1noc(C)c1-c1ccc2ncnc(NCc3ccccc3)c2c1` was run?
Answer: > 20 µM

Question: Which Potency does the source give for `O=c1c(-c2cc(F)cc(F)c2)nc2cnc(N3CCOCC3)nc2n1Cc1cccs1` here?
Answer: > 20 µM

Question: For `Cn1cccc1C(=O)N1CCC2(CCCN(C(=O)Nc3ccccc3)C2)CC1`, which Potency is on record?
Answer: > 20 µM

Question: Which Potency does the source give for `Cn1cccc1C(=O)N1CCC2(CC1)CN(C(=O)Nc1cccc(C#N)c1)C2` here?
Answer: > 20 µM

Question: `COCCn1c(=O)c(-c2cc(F)cc(F)c2)nc2cnc(N3CCNCC3)nc21` was tested. Which Potency did it give?
Answer: > 20 µM

Question: How did the Potency turn out when `CC(C)CN1CC2(CCN(C(=O)c3csnn3)CC2)C1` was run?
Answer: > 20 µM

Question: Which Potency does the source give for `CN(C)c1ncnc2ccc(-c3ccccc3C#N)cc12` here?
Answer: > 20 µM

Question: How did the Potency turn out when `Cc1cnc(CNc2ncnc3ccc(-c4cccc(C#N)c4)cc23)cn1` was run?
Answer: > 20 µM

Question: Which Potency does the source give for `O=c1c(-c2ccc(Cl)cc2)nc2cnc(Oc3ccccc3)nc2n1C1CC1` here?
Answer: > 20 µM

Question: `COc1ccc(CNc2cc(-c3ccccc3CN(C)C)ncn2)c(OC)c1` was tested. Which Potency did it give?
Answer: > 20 µM

Question: How did the Potency turn out when `CC(=O)N1CCC[C@@]2(CCN(Cc3ccccc3)C2)C1` was run?
Answer: > 20 µM

Question: How did the Potency turn out when `Cn1c(=O)c(CCc2ccccc2)nc2cncnc21` was run?
Answer: > 20 µM

Question: `COc1cccc(-c2nccc(NCCc3c[nH]c4ccc(OC)cc34)n2)c1` was tested. Which Potency did it give?
Answer: > 20 µM

Question: `CCNc1ncc2nc(CCc3ccccc3)c(=O)n(-c3ccc(OC)cc3)c2n1` was tested. Which Potency did it give?
Answer: > 20 µM

Question: How did the Potency turn out when `CS(=O)(=O)Nc1cccc(-c2ccc3ncnc(NCc4cccs4)c3c2)c1` was run?
Answer: > 20 µM

Question: How did the Potency turn out when `COc1ncc2ncc(=O)n(CCc3ccccc3)c2n1` was run?
Answer: > 20 µM

Question: For `CC(=O)N1CCC2(CCCN(c3ccccn3)C2)CC1`, which Potency is on record?
Answer: > 20 µM

Question: How did the Potency turn out when `Cc1ccccc1-c1nc(N(C)Cc2ccco2)c2ccccc2n1` was run?
Answer: > 20 µM

Question: For `Cc1nc2cncnc2n(C2CC2)c1=O`, which Potency is on record?
Answer: > 20 µM
